# Laboratory results reported in the supplement of paper PMC12282887.
# ± gives the standard deviation of the averaged measurements.
# Experiments:
# Assay in all cases: promoter activity interaction Z-score (Lux/OD deviation from empty-vector control); higher = stronger promoter induction by the compound
# [1] = system: E. coli BW25113 acrABp lux reporter
# Outline: (§1)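 At 37°C, E. coli BW25113 reporter cultures in 40 µl LB Lennox in 384-well plates were read for OD600 and luminescence every 30 min for 12 h. Windows were 0–8 h for wild type and 1–9 h for deletion strains, and wells under 10% of the median growth value were removed. The score is the Z-transformed residual of growth-normalised luminescence against a control fit.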
# [2] = system: E. coli BW25113 micFp lux reporter
# Outline: as §1
# [3] = system: E. coli BW25113 ompFp lux reporter
# Outline: as §1
# [4] = system: E. coli BW25113 robp lux reporter
# Outline: as §1
# [5] = system: E. coli BW25113 soxSp lux reporter
# Outline: as §1
# [6] = system: E. coli BW25113 tolCp lux reporter
# Outline: as §1
# [7] = 1329.2 µg/ml, genetic background: wild type
# [8] = 1329.2 µg/ml, genetic background: ΔmarA
# [9] = 1329.2 µg/ml, genetic background: Δrob
# [10] = 1329.2 µg/ml, genetic background: ΔsoxS
# [11] = 2658.5 µg/ml, genetic background: wild type
# [12] = 2658.5 µg/ml, genetic background: ΔmarA
# [13] = 2658.5 µg/ml, genetic background: Δrob
# [14] = 2658.5 µg/ml, genetic background: ΔsoxS
# [15] = 5317 µg/ml, genetic background: wild type
# [16] = 5317 µg/ml, genetic background: ΔmarA
# [17] = 5317 µg/ml, genetic background: Δrob
# [18] = 5317 µg/ml, genetic background: ΔsoxS
# [19] = 10634 µg/ml, genetic background: wild type
# [20] = 10634 µg/ml, genetic background: ΔmarA
# [21] = 10634 µg/ml, genetic background: ΔsoxS
compound,measurement,setting,value
CCN(CC)CCOC(=O)c1ccc(N)cc1 [Procaine],promoter activity interaction Z-score,[1]; [7],-0.662 ± 0.28
same,promoter activity interaction Z-score,[1]; [8],-0.602 ± 0.28
same,promoter activity interaction Z-score,[1]; [9],-0.872 ± 0.16
same,promoter activity interaction Z-score,[1]; [10],-0.805 ± 0.27
same,promoter activity interaction Z-score,[1]; [11],-0.675 ± 0.27
same,promoter activity interaction Z-score,[1]; [12],-0.191 ± 0.011
same,promoter activity interaction Z-score,[1]; [13],-0.754 ± 0.019
same,promoter activity interaction Z-score,[1]; [14],-0.807 ± 0.058
same,promoter activity interaction Z-score,[1]; [15],-0.798 ± 0.5
same,promoter activity interaction Z-score,[1]; [16],0.353 ± 0.5
same,promoter activity interaction Z-score,[1]; [17],-0.739 ± 0.25
same,promoter activity interaction Z-score,[1]; [18],-1.88 ± 0.78
same,promoter activity interaction Z-score,[1]; [19],-0.735 ± 0.28
same,promoter activity interaction Z-score,[1]; [20],-0.543 ± 0.93
same,promoter activity interaction Z-score,[1]; [21],-1.22 ± 0.13
same,promoter activity interaction Z-score,[2]; [7],0.885 ± 0.053
same,promoter activity interaction Z-score,[2]; [8],0.505 ± 0.026
same,promoter activity interaction Z-score,[2]; [9],0.103 ± 0.024
same,promoter activity interaction Z-score,[2]; [10],1.88 ± 0.031
same,promoter activity interaction Z-score,[2]; [11],1.93 ± 1.1
same,promoter activity interaction Z-score,[2]; [12],0.738 ± 0.027
same,promoter activity interaction Z-score,[2]; [13],0.206 ± 0.083
same,promoter activity interaction Z-score,[2]; [14],3.42 ± 0.14
same,promoter activity interaction Z-score,[2]; [15],2.99 ± 1
same,promoter activity interaction Z-score,[2]; [16],0.535 ± 0.11
same,promoter activity interaction Z-score,[2]; [17],0.692 ± 0.16
same,promoter activity interaction Z-score,[2]; [18],3.95 ± 0.25
same,promoter activity interaction Z-score,[2]; [19],4.96 ± 1.1
same,promoter activity interaction Z-score,[2]; [20],0.433 ± 0.12
same,promoter activity interaction Z-score,[2]; [21],1.99 ± 0.39
same,promoter activity interaction Z-score,[3]; [7],-1.52 ± 0.52
same,promoter activity interaction Z-score,[3]; [8],-1.23 ± 0.023
same,promoter activity interaction Z-score,[3]; [9],-1 ± 0.25
same,promoter activity interaction Z-score,[3]; [10],-1.06 ± 0.18
same,promoter activity interaction Z-score,[3]; [11],-1.95 ± 0.51
same,promoter activity interaction Z-score,[3]; [12],-1.57 ± 0.11
same,promoter activity interaction Z-score,[3]; [13],-1.23 ± 0.6
same,promoter activity interaction Z-score,[3]; [14],-2.1 ± 0.11
same,promoter activity interaction Z-score,[3]; [15],-2.79 ± 0.89
same,promoter activity interaction Z-score,[3]; [16],-2.57 ± 0.088
same,promoter activity interaction Z-score,[3]; [17],-2.71 ± 0.78
same,promoter activity interaction Z-score,[3]; [18],-3.43 ± 0.31
same,promoter activity interaction Z-score,[3]; [19],-3.06 ± 0.97
same,promoter activity interaction Z-score,[3]; [20],-3.26 ± 0.22
same,promoter activity interaction Z-score,[3]; [21],-2.71 ± 0.13
same,promoter activity interaction Z-score,[4]; [7],-0.965 ± 0.38
same,promoter activity interaction Z-score,[4]; [8],-0.355 ± 0.47
same,promoter activity interaction Z-score,[4]; [9],-0.376 ± 0.3
same,promoter activity interaction Z-score,[4]; [10],-0.451 ± 0.9
same,promoter activity interaction Z-score,[4]; [11],-0.714 ± 0.31
same,promoter activity interaction Z-score,[4]; [12],-0.386 ± 0.2
same,promoter activity interaction Z-score,[4]; [13],-0.635 ± 0.58
same,promoter activity interaction Z-score,[4]; [14],-1.84 ± 0.3
same,promoter activity interaction Z-score,[4]; [15],-0.969 ± 0.17
same,promoter activity interaction Z-score,[4]; [16],-0.0415 ± 0.013
same,promoter activity interaction Z-score,[4]; [17],-1.1 ± 0.3
same,promoter activity interaction Z-score,[4]; [18],-1.99 ± 0.064
same,promoter activity interaction Z-score,[4]; [19],-0.708 ± 0.78
same,promoter activity interaction Z-score,[4]; [20],-0.129 ± 0.82
same,promoter activity interaction Z-score,[4]; [21],-0.881 ± 1.3
same,promoter activity interaction Z-score,[5]; [7],0.403 ± 0.099
same,promoter activity interaction Z-score,[5]; [8],0.609 ± 0.067
same,promoter activity interaction Z-score,[5]; [9],0.838 ± 0.31
same,promoter activity interaction Z-score,[5]; [10],0.324 ± 0.23
same,promoter activity interaction Z-score,[5]; [11],0.281 ± 0.23
same,promoter activity interaction Z-score,[5]; [12],1.06 ± 0.17
same,promoter activity interaction Z-score,[5]; [13],1.61 ± 0.96
same,promoter activity interaction Z-score,[5]; [14],0.224 ± 0.071
same,promoter activity interaction Z-score,[5]; [15],0.719 ± 0.53
same,promoter activity interaction Z-score,[5]; [16],1.68 ± 0.037
same,promoter activity interaction Z-score,[5]; [17],1.63 ± 0.81
same,promoter activity interaction Z-score,[5]; [18],0.114 ± 0.72
same,promoter activity interaction Z-score,[5]; [19],0.878 ± 0.58
same,promoter activity interaction Z-score,[5]; [20],1.37 ± 0.74
same,promoter activity interaction Z-score,[5]; [21],-0.539 ± 1.1
same,promoter activity interaction Z-score,[6]; [7],0.541 ± 0.79
same,promoter activity interaction Z-score,[6]; [8],-0.042 ± 0.17
same,promoter activity interaction Z-score,[6]; [9],0.413 ± 1.2
same,promoter activity interaction Z-score,[6]; [10],-0.32 ± 1.4
same,promoter activity interaction Z-score,[6]; [11],0.257 ± 0.23
same,promoter activity interaction Z-score,[6]; [12],-0.2 ± 0.34
same,promoter activity interaction Z-score,[6]; [13],0.54 ± 1.8
same,promoter activity interaction Z-score,[6]; [14],-0.137 ± 0.1
same,promoter activity interaction Z-score,[6]; [15],-1.14 ± 0.3
same,promoter activity interaction Z-score,[6]; [16],-0.284 ± 0.59
same,promoter activity interaction Z-score,[6]; [17],-0.2 ± 0.18
same,promoter activity interaction Z-score,[6]; [18],0.786 ± 1
same,promoter activity interaction Z-score,[6]; [19],2.42 ± 2.2
same,promoter activity interaction Z-score,[6]; [20],1.73 ± 2.4
same,promoter activity interaction Z-score,[6]; [21],0.696
